Test [1] is described as follows: TAMU_PeakParms_SingleDonor1434_Asystole: Texas A&M University (TAMU) 1.5-hr Human Induced Pluripotent Stem Cell (iPSC)-derived Cardiomyocytes Calcium (Ca+2) Flux Assay for Cardiotoxicity: Asystole (quiescence of beating) (AID 2284328; active = hit-call score of the fitted dose curve at least 0.9, where 1 is the maximum). Put shortly:
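Average Ca2+-flux peak frequency (beats/s) was recorded in single-donor iPSC-derived cardiomyocytes after 90 min exposure (0.2–100 uM final, 0.5% DMSO). Asystole POD set as EC95 against DMSO, no preprocessing.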

The nature of test [2]: CCTE_Deisenroth_5AR_NBTE_donor: CCTE's 5alpha-reductase NanoBRET Target Engagement Assay […], Deisenroth Lab (AID 2284319). To be noted: actives raise or lower the signal. Summed up:
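HEK293T cells were reverse transfected with an SRD5A2-NanoLuc vector for 20 h, exposed to test chemical (8 points, 10 nM - 29.9 uM) for 3 h, then testosterone tracer for 2 h more. Donor luminescence (460 nm) was read; bidirectional fit versus DMSO.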
For orientation: In BRET a luciferase serves as donor, and the signal depends on an acceptor being close.

Test [3] in a line: CCTE_Deisenroth_5AR_NBTE_acceptor: CCTE's 5alpha-reductase NanoBRET Target Engagement Assay - Autofluorescence Screen, Deisenroth Lab (AID 2284321).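 Also: compound fluorescence in the acceptor channel under 460 nm excitation flags autofluorescence artifacts.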 To be noted: actives raise or lower the signal. Put shortly: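 Acceptor fluorescence intensity was read as an artifact-detection endpoint. Test chemicals at an assumed nominal 100 uM were excited at 460 nm across three independent runs. Activity was fitted bidirectionally against DMSO.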

The subject of another test is SRD5A2 (gene 6716). Briefly: CCTE_Deisenroth_5AR_NBTE_ratio: CCTE's 5alpha-reductase NanoBRET Target Engagement Assay - Ratio, Deisenroth Lab (AID 2284322). As to conditions: actives raise or lower the signal. Put shortly: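 Reverse-transfect HEK293T with pNLF1-C-SRD5A2, express 20 h. Pre-incubate cells with chemical 3 h (8-point series, 10 nM - 29.9 uM, duplicate). Add testosterone tracer, 2 h more. Add substrate/inhibitor, read donor and acceptor emission.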

Test [4] in a line: IUF_NPC2-5_cytotoxicity_72hr: Cytotoxicity Assessment at 72 hours in the Leibniz Research Institute for Environmental Medicine (IUF) Neural Progenitor Cell Migration and Differentiation Assay for Cytotoxicity (NPC2-5) (AID 2284306; active = hit-call score of the fitted dose curve at least 0.9, where 1 is the maximum;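 also: LDH release into supernatant measured by resorufin fluorescence marking membrane damage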). Summed up:
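Membrane integrity loss was scored from fluorescence (RFU) of resorufin generated by LDH in culture supernatant, 72 h after dosing. Differentiating human progenitor spheres received seven serial compound concentrations alongside a solvent control.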

Test [5] is described as follows: IUF_NPC2-5_cytotoxicity_120hr: Cytotoxicity Assessment at 120 hours in the Leibniz Research Institute for Environmental Medicine (IUF) Neural Progenitor Cell Migration and Differentiation Assay (NPC2-5) (AID 2284307; active = hit-call score of the fitted dose curve at least 0.9, where 1 is the maximum;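 as to AC50: LDH released into supernatant as membrane damage marker via resorufin fluorescence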). Summed up:
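Sphere plating starts differentiation and exposure together at day 0. Compound solution is half-replaced on day 3. At 120 h, medium supernatant is taken for an LDH membrane-integrity read based on resazurin reduction to resorufin fluorescence.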

Test [6] can be described thus: IUF_NPC2-5_cell_number_120hr: Cell Number Assessment at 120 hours in the Leibniz Research Institute for Environmental Medicine (IUF) Neural Progenitor Cell Migration and Differentiation Assay (NPC2-5) (AID 2284308).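 Also: count of Hoechst-stained nuclei in migration zone around plated human neural progenitor spheres.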 Summed up:
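hNPC spheres, one per well, PDL/laminin, N2 medium, 37C, 5% CO2. Dosing day 0 → half-medium change with fresh compound day 3 → fix 120 h. Readout: Hoechst+ nuclei count, migration area; 7 concentrations plus solvent control.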

The nature of test [7]: IUF_NPC2-5_viability_120hr: Viability Assessment at 120 hours in the Leibniz Research Institute for Environmental Medicine (IUF) Neural Progenitor Cell Migration and Differentiation Assay (NPC2-5) (AID 2284312). Summed up: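 Alamar blue resorufin fluorescence read after 5 days of differentiation, with compound present from day 0 and replenished at day 3. Primary hNPC spheres on laminin-coated plates, 37C; seven concentrations plus solvent control, fitted against DMSO.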

The nature of test [8]: IUF_NPC1_cytotoxicity_72hr: Cytotoxicity Assessment at 72 hours in the Leibniz Research Institute for Environmental Medicine (IUF) Neural Progenitor Cell Proliferation Assay (NPC1) (AID 2284332; active = hit-call score of the fitted dose curve at least 0.9, where 1 is the maximum;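 also: rising LDH signal means more cytotoxicity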). Put shortly: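 Single human fetal cortex neural progenitor spheres (GW 16-19, 0.25-0.35 mm) in EGF/FGF proliferation medium were exposed to compound for 72 h at 37C without renewal. Medium LDH release was read as resorufin fluorescence and fitted as gain-of-signal.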

The subject of test [9] is Brachyury (BRA) Protein Expression, Deisenroth Lab, TBXT (gene 6862). Briefly: CCTE_Deisenroth_DEVTOX-GLR_legacy_Bra: (Legacy) CCTE's DevTox GLR-Endo Assay Evaluation of Brachyury (BRA) Protein Expression, Deisenroth Lab (AID 2284329). Summed up:
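Human pluripotent RUES2-GLR line was exposed twice during 48 h differentiation to a 10-point series, 1 nM - 200 uM. Fraction of Bra-positive cells was scored by imaging against pluripotent baseline and fitted after 0.2% DMSO subtraction.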

Test [10] is described as follows: CCTE_Deisenroth_DEVTOX-GLR_legacy_CellCount: (Legacy) Viability Assessment in CCTE's DevTox GLR-Endo Assay, Deisenroth Lab (AID 2284331). To be noted: actives raise or lower the signal. Summed up: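 RUES2-GLR human pluripotent cells were seeded 24 h, then differentiated 48 h with two compound doses at 24 h intervals (10-point, 1 nM - 200 uM). Fixed nuclei were imaged and counted; bidirectional fitting versus 0.2% DMSO.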

A short description of test [11]: CCTE_Mundy_HCI_iCellGluta_NOG_NeuriteLength: CCTE's Neurite Outgrowth Assay in iCellGluta cells for Neurite Length, Mundy Lab (AID 2284318; active = hit-call score of the fitted dose curve at least 0.9, where 1 is the maximum). Summed up: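 Automated high-content imaging of betaIII-tubulin (Alexa Fluor-488) and Hoechst-stained cells gave neurite length, normalized to the DMSO baseline.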

Molecules are shown by their SMILES. Inconclusive results are not listed. Active and inactive are the calls of the source. The calls were made as follows, unless noted: active = hit-call score of the fitted dose curve at least 0.9, where 1 is the maximum; inactive = score below 0.9.

On to `CCCOC(=O)c1cc(O)c(O)c(O)c1`, for which the outcome in test [1] was inactive.
Consider `CN(C)c1ccc(C(=C2C=CC(=[N+](C)C)C=C2)c2ccc(N(C)C)cc2)cc1`, for which the AC50 in test [2] was 12.6 µM (active); in test [3], 4.78 µM (active); in the test with SRD5A2 (gene 6716), 0.593 µM (active); in [1], 0.589 µM (active).
With `CC(C)(c1cc(Br)c(O)c(Br)c1)c1cc(Br)c(O)c(Br)c1`, the AC50 was 4.45 µM (active) in test [4], 3.04 µM (active) in test [5], 2.79 µM (active) in test [6] and 2.94 µM (active) in test [7]. Moreover, the outcome in [1] and in test [8] was inactive.
For the compound `CCN(Cc1cccc(S(=O)(=O)O)c1)c1ccc(C(=C2C=CC(=[N+](CC)Cc3cccc(S(=O)(=O)O)c3)C=C2)c2ccccc2S(=O)(=O)[O-])cc1`, the call in [2] was inactive. The half-maximal activity concentration (AC50) in test [3] was 21.7 µM (active); in the test on SRD5A2 (gene 6716) it was 2.9 µM (active).
As to `CCCCOC(=O)c1ccc(O)cc1`, the AC50 was 100 µM (active) in [9] and 38.2 µM (active) in test [10].
`O=c1[nH]sc2ccccc12`: the AC50 was 81.2 µM (active) in [2], 82.8 µM (active) in test [3] and 75 µM (active) with SRD5A2 (gene 6716).
Turning to `OCCO`, the compound was called inactive in test [9] and in test [10].
For `O=C1O[C@H]([C@@H](O)CO)C(O)=C1O`, the call in [4], in test [5], in test [6], in [7], in test [11] and in test [8] was inactive.
With `CCCCCCCCCCCO`, the result (in test [2]; in [3]; in the test on SRD5A2 (gene 6716)) was inactive.
`CN(C[C@@H](CC[N+]12CCC(C3CCCCC3)(CC1)CC2)c1ccc(Cl)c(Cl)c1)C(=O)c1cc(C(F)(F)F)cc(C(F)(F)F)c1`: the AC50 in [2] was 19.7 µM (active); in [3], 16.1 µM (active); with SRD5A2 (gene 6716), 76 µM (active).
The corresponding values for `O=C(O)Cc1cc(I)c(Oc2ccc(O)c(I)c2)c(I)c1` are 28.2 µM (active), 14.3 µM (active) and 77.3 µM (active).
Regarding `CC/C(=C(/CC)c1ccc(O)cc1)c1ccc(O)cc1`, the outcome in [1] was inactive. For the same compound, the results for the AC50 in [9] and in [10] were 1.3 µM (active) and 1.54 µM (active), respectively.

A word on the AC50: it is the midpoint of the concentration-response curve, whichever way the signal moves.
